PolyA inh = polyadenylation inhibitors in yeast reporter cells, primary screen, luminescence, S. cerevisiae; 300,000 tested, 0.02% active; S. cerevisiae SKY197-pL101 polyadenylation reporter, beta-gal luminescence; efflux-impaired pdr1/pdr3 knockout yeast; score 100 = 6 SD above DMSO; activity score, % at 12 µM;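 active = lowest replicate activity score at least 50, where 100 means six control SD above control mean; inconclusive = lowest score under 50 but half or more replicates reach 50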;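 also: yeast exposed to compound for 9 h at 30 °C; higher score means more reporter readthrough which indicates perturbed polyadenylation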
Yeast superoxide = reduction of superoxide in aged yeast, primary screen, HTS; S. cerevisiae aged cells, superoxide DHE fluorescence; active compounds read low; superoxide response (% of plate mean), % at 10 µM; 330,000 tested, 0.18% active; AID 2690, 2010;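 active = superoxide response under a set limit, about three screen SD below normal, cut at about 65% in these data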;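 also: yeast aged for seven days with compound at 30 °C before DHE staining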
Calb FLC = C. albicans growth inhibition with fluconazole, primary screen, CaCi-2 strain, Alamar Blue fluorescence. 300,000 tested, 0.57% active. growth inhibition, % (concentration not given with the values). C. albicans CaCi-2 (fluconazole-resistant clinical isolate) + fluconazole, 48 h;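 active = growth inhibition above about 58% in most replicates, limit read from the data, passing the limit was not always enough; inconclusive = exactly half the replicates above a set limit; inactive = most replicates below a set limit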;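 also: all wells also contain fluconazole at 8 µg/ml as a sub-toxic cotreatment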
SKKanGAS inh = S. pyogenes SKKanGAS growth inhibitors in kanamycin, primary screen, streptokinase expression inhibitor project, SKKanGAS strain, BacTiter-Glo luminescence; 6 h; inhibition, % at 7.5 µM; 300,000 tested, 1.3% active; AID 1662, 2009;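 active = mean replicate score, as percent of positive control median, at least 50; inconclusive = mean below 50 but one replicate at or above 50; inactive = mean and every replicate below 50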;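 also: strain carries kanamycin resistance gene driven by streptokinase promoter and grows in 40 µg/ml kanamycin; loss of luminescence reflects streptokinase promoter inhibition or plain growth inhibition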
Platelet DG rel = inhibitors of platelet dense granule secretion, primary screen, cell-based, MLPCN, human platelets | inhibition, %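 (compounds screened at 7.5 µM in platelet-rich plasma)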 | 300,000 tested, 0.22% active | AID 1663, 2009 | human platelet-rich plasma, SFLLRN dense granule ATP release, luminescence;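 active = mean replicate score, as percent of positive control, at or above 50; inconclusive = mean below 50 but at least one replicate at or above 50; inactive = mean and every replicate below 50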
Each line names hits and unclear results; the compound was inactive in the other large screens. Hits are enriched below; roughly 2% of the tested compounds scored in any of these assays.

COC(=O)/C=C1\S/C(=N/NC(=O)c2ccccc2)NC1=O	none
Cc1cc(=O)c(C(=O)O)cn1Nc1ccc(F)cc1	none (no result: Platelet DG rel)
COc1cc(C(=O)OCc2cc(=O)oc3c(C)c(C)ccc23)ccc1OC(F)F	none
Cc1ccc2cc(CN(Cc3cccs3)C(=O)c3ccco3)c3nnnn3c2c1C	SKKanGAS inh 63
CCc1ccc(C(=O)NNC(=O)[C@H](C)NC(=O)c2ccco2)cc1	none (no result: PolyA inh, Calb FLC, SKKanGAS inh, Platelet DG rel)
COc1ccc(NC(=O)c2ccccc2NC(=O)c2ccccc2)cc1	none
CCCOc1ccc(N2C(=O)CC(N(CCc3ccc(OC)cc3)C(=O)c3ccccc3)C2=O)cc1 (stereo unspecified)	none
Cc1ccc(NCc2ccc(O)c3ncccc23)cc1	Calb FLC 64
Oc1cccc2ccc(/C=C/c3c(F)cccc3Cl)nc12	SKKanGAS inh 73.8
Cc1ccc(NCc2ccc(O)c3ncccc23)cc1C	Calb FLC 65
O=C(NC(=S)NNC(=O)[C@H]1C[C@@H]1c1ccccc1)c1cccc(F)c1	SKKanGAS inh 99
O=C(CNC(=O)c1ccccc1Br)N/N=C/c1cc(Br)ccc1O	SKKanGAS inh 73
COc1ccc(-c2cn(-c3ccc(Br)cc3)c3[n+]2CCS3)cc1	none
O=C(O)CCCCCN1C(=O)/C(=C\c2cn(-c3ccccc3)nc2-c2cccs2)SC1=S	SKKanGAS inh 91
COc1cccc(-n2c(C)cc(/C=C3/C(=N)N4C(=NC3=O)SN=C4S(C)(=O)=O)c2C)c1	SKKanGAS inh 69
O=C(NNC(=O)c1ccccc1O)c1ccc(-c2ccc([N+](=O)[O-])cc2)o1	Calb FLC 91
COc1ccccc1NC(=O)Cc1nnc(SCC(=O)c2ccc(F)cc2)n1C	none
NS(=O)(=O)c1ccc(Cc2ncc(C(F)(F)F)cc2Cl)s1	none
O=C(Oc1cccc(Nc2ncnc3ccccc23)c1)c1ccccc1Cl	SKKanGAS inh 61
O=C(O)C(c1ccccc1)N1C(=O)/C(=C\c2ccc(-c3ccc(Br)cc3)o2)SC1=S (stereo unspecified)	SKKanGAS inh 109 (no result: Yeast superoxide)
CN1CCc2c(sc3nc(SCC(N)=O)n(-c4ccc(Cl)cc4)c(=O)c23)C1	Calb FLC 101
COc1cc(OC)cc(C(=O)Nc2cccc(-c3ccc(N4CCOCC4)nn3)c2)c1	SKKanGAS inh 55
CC(=O)NN1C(=O)c2ccccc2NC1c1ccoc1 (stereo unspecified)	none
Cc1cc(C)nc(N/N=C/c2cc(Br)ccc2O)n1	SKKanGAS inh 69
C=C(C)COc1ccc(-c2n[nH]c(C)c2-c2ccc(OC)cc2)c(O)c1	SKKanGAS inh 61
O=C(O)/C=C1\NC(=O)c2ccccc21	none
O=C(NCc1ccco1)c1sc(=S)n2c1[nH]c(=O)c1ccccc12	Calb FLC 93.4
COc1ccc(CC(=O)OCC(=O)Nc2cccc(Cl)c2)cc1	none
COc1ccc(/C=C/C(=O)Nc2cc(F)ccc2C)cc1S(=O)(=O)N1CCOCC1	none
O=C1CCC(/C=C/c2ccccc2)=NN1Cc1ccc(Cl)c(Cl)c1	SKKanGAS inh 53
CCc1ccc(C(=O)Nc2nc3ccccc3[nH]2)cc1	SKKanGAS inh 63
CCC(C)c1ccccc1NS(=O)(=O)c1cnn(CC)c1 (stereo unspecified)	SKKanGAS inh 53.2
CC(C)=CCc1c2c(c3occ(-c4ccc(O)cc4)c(=O)c3c1O)C=CC(C)(C)O2	SKKanGAS inh 111
Cc1nnc(SCC(=O)NC2CCCC2)n1-c1ccccc1	none (no result: PolyA inh, Calb FLC, SKKanGAS inh, Platelet DG rel)
COc1cc(C2CC(=O)Oc3c(C(CCN4CCOCC4)c4ccc(N(C)C)cc4)c(OC)cc(OC)c32)cc(OC)c1OC (stereo unspecified)	PolyA inh 58
CS(=O)(=O)c1ccc2nc(NC(=O)c3ccc(NS(=O)(=O)c4ccc(F)c(F)c4)cc3)sc2c1	SKKanGAS inh 85
Cc1cc(/C=N/n2cnnc2)c(C)n1-c1ccc(OCc2ccc(Cl)cc2)cc1	SKKanGAS inh 62
CCc1ccccc1OCC(=O)Nc1nc(-c2cccnc2)cs1	SKKanGAS inh 102
COc1ccc(C(=O)Nc2c3c(nn2-c2ccc(Cl)cc2)CS(=O)(=O)C3)cc1	none
Cc1ccc(O)c(C(=O)CC(=O)c2ccc(C(C)(C)C)cc2)c1	PolyA inh inconclusive, SKKanGAS inh 95
O=C(Nc1nnc(-c2ccc(F)cc2)o1)c1cc(Cl)sc1Cl	SKKanGAS inh 105, Platelet DG rel inconclusive
CN(CC(=O)Nc1cccc(F)c1)C(=O)c1cc([N+](=O)[O-])ccc1N1CCOCC1	none
O=C(NCc1cccnc1)Nc1cc(Cl)cc(Cl)c1	SKKanGAS inh 54
COc1ccc(S(=O)(=O)Nc2cccc3c2O[C@H](CN(C)C(=O)NC2CCCCC2)[C@@H](C)CN([C@H](C)CO)C3=O)cc1	none (no result: PolyA inh, Calb FLC, SKKanGAS inh, Platelet DG rel)
O=C(N/N=C/c1ccccc1Br)c1cccc(S(=O)(=O)N2CCOCC2)c1	none (no result: PolyA inh, Calb FLC, SKKanGAS inh, Platelet DG rel)
COc1ccc(/C=C/C(=O)NCC(=O)N/N=C/c2cccs2)cc1	none
O=C(CCSCCc1ccccn1)Nc1c(F)c(F)c(F)c(F)c1F	none
Cc1ccc(-c2nn(-c3ccccc3)cc2C(=O)N2CCN(c3ccccn3)CC2)cc1	none
CC(=O)Nc1ccc(N=Cc2c(O)c(C(=O)Nc3ccccc3)cc3ccccc23)cc1	SKKanGAS inh 61
COc1ccc(/C=C/c2c([N+](=O)[O-])c(=O)n(C)c(=O)n2C)cc1OC	none
COc1ccc(/C=c2\sc3nc(-c4ccccc4)c(-c4ccccc4)n3c2=O)cc1OC	none
O=C(NCCOc1ccccc1)c1ccccc1SCC(=O)N1CCCC1	none (no result: PolyA inh, Calb FLC, SKKanGAS inh, Platelet DG rel)
C/C(N)=C(/C#N)C(=O)COC(=O)c1cc(-c2ccc(Br)cc2)nc2ccccc12	SKKanGAS inh 70
Cc1nn(-c2ccc(N3CCCCC3)nn2)c(C)c1CCC(=O)Nc1ccc(F)c(F)c1	none
CCOC(=O)c1ccc(-c2ccc3c(=O)c4ccccc4n(C)c3c2)cc1F	SKKanGAS inh 65
Cn1c(=O)c2c(nc(NCc3ccco3)n2C)n(C)c1=O	none
COc1ccc(C(C)NC(=S)NC2CCCC2)cc1OC (stereo unspecified)	none
COc1ccc(NC(=O)CSc2nnc(C)n2C2CC2)cc1S(=O)(=O)N1CCOCC1	none (no result: PolyA inh, Calb FLC, SKKanGAS inh, Platelet DG rel)
O=C(CSc1nnc(-c2ccc3c(c2)OCO3)o1)Nc1ncc(C(F)(F)F)cc1Cl	SKKanGAS inh 98
CC[N+]1=C(C)C(C)(C)c2cc(C)ccc21	none
CCCn1c(C(CO)Nc2nc(-c3cccc(Br)c3)cs2)nc2ccccc21 (stereo unspecified)	SKKanGAS inh 96
Cc1c(C(=O)O)sc2nc(CSc3ncc(C(F)(F)F)cc3Cl)[nH]c(=O)c12	none
COc1ccc(C(=O)Nc2c3c(nn2-c2ccc([N+](=O)[O-])cc2)CS(=O)(=O)C3)cc1	SKKanGAS inh 52
Cc1ccc(S(=O)(=O)CCC(=O)N(C)C2CCCCC2)cc1	none
Cc1cccc(C)c1NC(=O)CN(C)CC(=O)c1c(N)n(Cc2ccccc2)c(=O)n(C)c1=O	none (no result: PolyA inh, Calb FLC, SKKanGAS inh, Platelet DG rel)
CCOc1ccc(NC(=O)c2c(N)n(C)c(=O)[nH]c2=O)cc1	none (no result: Yeast superoxide)

Screening data (PubChem)
